Data as given in PubChem BioAssay (Tox21).
Inconclusive results are not listed. Activity calls are given as the source filed them. Calls come from the whole dose curve.

Test: qHTS assay to identify small molecule antagonists of the sonic hedgehog signaling (Shh) pathway (AID 1259369); note: nearly all actives have a fitted effect of over 45% in size
Settings: NIH/3T3 Gli1-Luc reporter, Shh antagonist, luminescence 24 h; series mostly up to 92.4 µM; activity change, negative = inhibition: at the top concentration
Description: U.S. Tox21 Program National Center for Advancing Translational Sciences [NCATS] NIH Chemical Genomics Center [NCGC] U.S. Environmental Protection Agency [EPA] National Institutes of Environmental Health Sciences [NIEHS] National Toxicology Program [NTP] U.S. Food and Drug Administration [FDA] Tox21 Assay Overview: The sonic hedgehog (Shh) pathway is essential for normal embryonic development. Dysregulation of the Shh pathway can cause severe developmental defects in organs. Therefore chemicals that interfere with the pathway are potential developmental toxicants. A cell line designated 3T3Gli1-Luc (DMB/OARSA/CFSAN/FDA, Laurel, MD), a NIH/3T3 derived clone containing stably integrated Gli1-Luc reporter is used to detect chemical interference of the Shh pathway, by changes in the expression of the firefly Luc gene under the control of the Gli1 transcriptional response element. This cell line was used to screen Tox21 libraries for identifying and prioritizing the potential developmental toxicants that interfere Shh pathway. Conditioned medium-stimulated mode was used to screen for chemicals inhibiting Shh signaling.
Tox21 Assay Protocol Summary: 3T3 Gli1-Luc cells were dispensed at 2,000 per well in 5uL of culture medium into white solid bottom 1536-well plates (Greiner Bio-One, Monroe, NC) using a Multidrop Combi (Thermo Scientific, Waltham, MA) dispenser. The assay plates were incubated at 37 C and 5% CO2 for 4hr, and then 23nL of compounds dissolved in DMSO and positive control were transferred using a Pintool station (Wako, San Diego, CA). The compound transfer was followed by the addition of 1ul conditioned medium or assay buffer using two separate tips of Flying Reagent Dispenser (FRD, Aurora Discovery, San Diego, CA). The assay plates were incubated at 37C and 5% CO2 for 24hr. For luciferase read, 4uL of Amplite Luciferase reporter gene assay reagent (AAT Bioquest, Inc. Sunnyvale, CA) was added to each well of the assay plates using FRD and incubated at room temperature for 30min. The luminescence signal was measured using a ViewLux plate reader (Perkin Elmer, Shelton, CT).
% is set by controls: 0 for no effect and ±100 for the full control effect; potency is the fitted concentration of half-maximal effect.

Row | Compound | activity change, negative = inhibition | Potency
1 | CCCCCCCCCCCCCCCC(=O)NCCO | 21.3% [at 42.5 µM] (inactive) | 
2 | FC(F)(F)/C(=N\OCC1OCCO1)c1ccc(Cl)cc1 | -9.69% (inactive) | 
3 | Cc1cc(C)cc([N+](=O)[O-])c1 | 14.4% (inactive) | 
4 | CC(C)(CO)[C@@H](O)C(=O)NCCCO | -2.27% [at 42.5 µM] (inactive) | 
5 | Oc1ccccc1Cc1ccccc1O |  | 30.6 µM (active)
6 | CC(=O)OCCCc1ccccc1 | 18.6% (inactive) | 
7 | CCCCCCCC/C=C\CCCCCCCC(=O)OC[C@@H](O)[C@H]1OC[C@H](O)[C@H]1O | 0% (inactive) | 
8 | CCCCCCCCCCCCCC(=O)OC | 0% (inactive) | 
9 | c1ccccc1 | 13.1% (inactive) | 
10 | CC(=O)OC(C(=O)c1ccccc1)c1ccccc1 (stereo not given) | -0.301% (inactive) | 
11 | C[Si]1(C)N[Si](C)(C)N[Si](C)(C)N1 | 31.3% (inactive) | 
12 | CC(C)COC(=O)CC(C(=O)OCC(C)C)S(=O)(=O)O (stereo not given) | 35.5% (inactive) | 
13 | BrC/C=C/CBr | -14% [at 19 µM] (inactive) | 
14 | O=C(/C=C/c1ccccc1)NCCO | 7.68% [at 42.5 µM] (inactive) | 
15 | CCCCC(CC)C(=O)OC(C)C (stereo not given) | 0% (inactive) | 
16 | O=S1(=O)CCCC1 | 0% (inactive) | 
17 | CC(=O)c1ccc2c(c1)CCCC2 | 8.33% (inactive) | 
18 | O=C(c1ccc2c(c1)C(=O)OC2=O)c1ccc2c(c1)C(=O)OC2=O | 0.652% (inactive) | 
19 | CCCCCCCCCOCC1CO1 (stereo not given) | -15.3% (inactive) | 
20 | O=S(=O)(O)SSS(=O)(=O)O | -44% (inactive) | 

Row | Compound | activity change, negative = inhibition | Potency
21 | CC(C)COC(=O)/C=C/c1ccccc1 | 4.16% (inactive) | 
22 | O=C(O)c1c(Cl)ccc(Cl)c1Cl | -7.3% (inactive) | 
23 | C=C(C)C(=O)OCCCCCCOC(=O)C(=C)C | 5.48% (inactive) | 
24 | CC(C)C(=O)c1ccccc1 | 6.2% (inactive) | 
25 | CCC(C)(C)C1CCC(=O)CC1 | 1.82% (inactive) | 
26 | Cc1cc(O)c2c(c1)C(=O)c1cccc(O)c1C2=O | -27.5% [at 42.5 µM] (inactive) | 
27 | C=CC(C)(O)CC/C=C(\C)CC (stereo not given) | -0.559% (inactive) | 
28 | CCN(CC)C(=O)C1CN2CCc3cc(OC)c(OC)cc3C2CC1OC(C)=O (stereo not given) | -2.2% [at 42.5 µM] (inactive) | 
29 | COC(OC)C(C)c1ccccc1 (stereo not given) | 11.7% (inactive) | 
30 | CCC(O)C(C)(C)C (stereo not given) | 18.9% (inactive) | 
31 | C=CCOCC(O)CCl (stereo not given) | 4.46% (inactive) | 
32 | Cc1cccc(Nc2ccncc2S(=O)(=O)NC(=O)NC(C)C)c1 | 9.4% [at 42.5 µM] (inactive) | 
33 | CN[C@@H]1[C@@H](O)[C@@H](O[C@@H]2[C@H](O)[C@H](O[C@H]3OC(CN)=CC[C@H]3N)[C@@H](N)C[C@H]2N)OCC1(C)O (stereo not given in full) | 29.2% [at 42.5 µM] (inactive) | 
34 | CCCOCCOCCOCCO | 7.47% (inactive) | 
35 | CCC(C)N (stereo not given) | 5.66% (inactive) | 
36 | CC(C)COC(=O)COc1ccc(Cl)cc1Cl | 18.1% (inactive) | 
37 | CNC(=O)C(c1ccccc1)c1ccccc1 | 0% (inactive) | 
38 | CCNC(=O)/C=C/c1cccc(Br)c1 | 37.3% [at 42.5 µM] (inactive) | 
39 | C[C@H](CCC(=O)NCC(=O)O)[C@H]1CC[C@H]2[C@@H]3[C@H](O)C[C@@H]4C[C@H](O)CC[C@]4(C)[C@H]3C[C@H](O)[C@]12C | 17.5% (inactive) | 
40 | CC(=O)c1ccc(OCC(=O)N2CCCCC2)cc1 | 24.9% [at 42.5 µM] (inactive) | 
